A selection: hits, their analogues and other compounds. The true share with any hit is near 6.3%.
PMK inhibit: S. pneumoniae PMK inhibitors, primary screen, biochemical, mevalonate pathway, pilot trial included; purified PMK, PK/LDH-coupled NADH absorbance 340 nm; actives 0.49% (n = 65,000); phosphomevalonate kinase (Streptococcus pneumoniae D39); inhibition, % at 10 µM;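 active = top-ranked compounds by inhibition in the single 10 µM screen, taking a fixed number of the strongest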;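 note: 0% = full reaction with DMSO carrier and 100% = background rate without enzyme reaction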
Spn DPM-DC inh: S. pneumoniae DPM-DC inhibitors, primary screen, biochemical, PK/LDH-coupled NADH fluorescence; diphosphomevalonate decarboxylase (Streptococcus pneumoniae D39); purified DPM-DC; calls only at 10 µM; actives 0.49% (n = 65,000); AID 556, 2006;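 active = the 320 compounds with the highest percent inhibition in the single-dose primary screen, excluding strongly autofluorescent ones, cut at about 32% in these data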;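 note: kinetic rate of NADH fluorescence loss reporting ADP formed by the decarboxylase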
A340 absorber: compound light absorbance at 340 nm, profiling panel, artefact control, biochemical, MLSMR library, data from PS, PMK, MK assays; 65,000 tested, under 10 active; AID 708, 2007; compound absorbance at 340 nm, fold over control; fold change at 10 µM;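 active = at 10 µM dose, initial 340 nm absorbance at least 2 fold that of control wells; inactive = change under 2 fold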;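 note: initial absorbance extrapolated from kinetic A340 decline of NADH oxidation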
Autofluor 339: intrinsic fluorescence of library compounds, ex339/em460 – biochemical, MLSMR library, data from DPM-DC assay, artefact control, profiling panel. compound autofluorescence, ex339/em460 nm, NADH buffer; active compounds read high; 1 = no-compound wells, NADH background. fluorescence fold increase at 10 µM. actives 5.5% (n = 65,000). AID 709, 2007;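 active = at 10 µM, mean starting fluorescence two-fold or more over control wells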;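 note: signal is the first read of a kinetic run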
NADH coupling: inhibitors of PK/LDH coupling enzymes, profiling panel, artefact control, biochemical, MLSMR library | coupled PK/LDH NADH assays, four targets | IC50, µM (top dose mostly 10 µM), for inactives: at the highest dose inhibition | actives 0.02% (n = 65,000);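 active = single-dose screening hits from any of four coupled enzyme assays that gave an IC50 when retested across doses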;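 note: the DPM-DC format reads NADH fluorescence rather than 340 nm absorbance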
Spn MK inh: S. pneumoniae MK inhibitors, primary screen, biochemical, PK/LDH-coupled NADH absorbance. inhibition, % at 10 µM. actives 0.48% (n = 65,000). mevalonate kinase [Streptococcus pneumoniae D39]. AID 555, 2006. purified MK, PK/LDH-coupled NADH absorbance 340 nm;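 active = ranked among the strongest by inhibition in the single 10 µM screen, a fixed top-ranked set picked for dose follow-up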
The depositor's hits bear a star; i = inactive; x = not tested or not shown; + = active, no number.

SMILES	PMK inhibit	Spn DPM-DC inh	A340 absorber	Autofluor 339	NADH coupling	Spn MK inh
OCCNc1ncnc2c1ncn2Cc1ccccc1	12	i	0.97	1.1	9%	14
CC(=O)N1CCC2(CC1)CC(=O)c1cc(OCC(=O)NCc3ccco3)ccc1O2	12	x	1	3.4*	6%	0
CCN(CC)c1ccc2c(Cl)c(Br)c(=O)oc2c1	0	i	1	1.5	1%	4
CCOC(=O)N1CCC(NC(=O)c2ccc3c(c2)sc2nc(-c4cccc(OC)c4)cn23)CC1	13	i	0.98	1.8	6%	10
COCCN(CCOC)Cc1cc(=O)oc2cc3c(cc12)CCC3	14	i	1.1	1.2	9%	7
Cc1nc2oc3c(NCC4CCCO4)ncnc3c2c2c1COC(C)(C)C2 (configuration not stated)	2	+	1	2.1*	12%	0
COC(=O)c1cc(NS(=O)(=O)c2ccc(OC)c(OC)c2)ccc1Cl	10	i	1	1.1	6%	9
CCOc1ccc(-c2nnc(-c3snc(-c4ccc(F)cc4)c3N=CN(C)C)o2)cc1	7	x	1.1	3.8*	4%	0
Cc1nc(NCCCO)c(C#N)c2c1COC(C)(C)C2	5	x	1.1	2.3*	8%	10
Cc1c(C#N)c(SCC(N)=O)nc2c1CCCC2	7	i	1	1.1	2%	0
O=C(Nc1ccc(N2CCCCC2)cc1)c1cccnc1	8	+	1.1	1.1	17%	2
CC(=O)Nc1ccc(-c2nc3c(C)cccc3[nH]2)cc1	8	i	1.1	2.1*	10%	4
COC(=O)C1CCN(C(=O)c2ccccc2Oc2ccccc2)CC1	5	i	1.1	1.1	2%	0
Cn1c(/N=C/c2ccc3c(c2)OCO3)nc2ccccc21	8	x	1.1	2.1*	9%	10
O=C(c1nc2nc(-c3ccc(Cl)cc3)cc(C(F)(F)F)n2n1)N1CCOCC1	5	x	1.1	3.2*	10%	15
N#Cc1nc(-c2cccs2)oc1NCCCN1CCOCC1	0	x	1.1	2.3*	5%	9
Cc1nn2c(N3CCN(C(=O)c4ccco4)CC3)cc(C(C)(C)C)nc2c1-c1ccccc1	0	i	1.1	2.6*	0%	0
COc1ccc(-c2cc(C(F)(F)F)nc(SCC(=O)Nc3cc(C)on3)n2)cc1OC	12	x	1.1	3.8*	10%	8
CCn1c(=O)c2cc(C(=O)N3CCCC3)sc2c2ccccc21	1	x	1.2	2.1*	2%	3
CCC(C)NC(=O)CCNS(=O)(=O)c1ccc(Br)cc1 (configuration not stated)	18	i	0.98	1	2%	0
CCCCNC(=O)C(C#N)c1nc2ccccc2nc1N1CCN(c2ccccc2F)CC1 (configuration not stated)	4	i	1	1.2	3%	6
COc1ccccc1C1C(C(=O)c2sc(C)nc2C)=C(O)C(=O)N1CCN1CCOCC1 (configuration not stated)	11	i	1.1	1	7%	10
CC1(C)Cc2nc(N)c(C(=O)NCCO)cc2CO1	5	x	1.1	2.3*	4%	2
O=C(CCSc1nc(-c2ccc3c(c2)OCO3)cc(C(F)(F)F)n1)NCc1ccco1	28*	x	1.1	2.2*	17%	5
O=C(CSc1cc(Cl)ccc1Cl)NCC1CCCO1 (configuration not stated)	25*	i	1	1.1	8%	0
SMILES	PMK inhibit	Spn DPM-DC inh	A340 absorber	Autofluor 339	NADH coupling	Spn MK inh
Cc1cn(S(=O)(=O)c2ccc(Br)c3ccccc23)cn1	2	i	1	1	1%	0
COc1cc2c(cc1OC)-c1cc(N3CCCc4ccccc43)nc(=O)n1CC2	0	i	1.2	1.1	6%	14
CCCc1cc(=O)oc2cc(OCC(=O)N(C)C)c(Cl)cc12	3	i	1.1	1.4	4%	6
CC(C)c1nnc(NC(=O)Cn2nc(-c3ccc4c(c3)OCCO4)ccc2=O)s1	8	i	1	1.1	4%	4
COC(=O)Cc1cc(=O)[nH]c(/N=C(/NC(=O)c2ccccc2)Nc2ccccc2C)n1	2	i	1.1	1.1	2%	5
CCOc1cc(CN2CCN(c3ccc(C(C)=O)cc3)CC2)ccc1OC	0	i	1.2	1.1	15%	44*
COCCn1c(=NC(=O)CSCC(=O)NC2CCCCC2)sc2cc(OC)ccc21	13	i	1.1	2*	6%	4
CCn1c(=O)cc(SCC(=O)Nc2ccccc2N2CCN(C)CC2)c2ccccc21	15	i	1	1.2	5%	0
CCCC(=O)N(c1ccc(OCC)cc1)C1C=CS(=O)(=O)C1 (configuration not stated)	9	i	1	1.1	5%	6
COc1ccc2nc(Nc3nc(C)c(C(C)=O)s3)sc2c1	11	i	1	2*	7%	9
COC(=O)c1ccc(Nc2ncnc3c2cnn3-c2cccc(C)c2)cc1	7	x	1.1	2.1*	4%	0
O=P(O)(CN1CCCCC1)C1CCCCC1O (configuration not stated)	3	i	1	0.65	10%	2
O=C(Nc1ccc2oc(-c3cccnc3)nc2c1)c1cc2ccccc2o1	0	x	1.1	2.1*	2%	4
O=C(O)Cn1nnnc1SCC(=O)Nc1ccc(OC(F)(F)F)cc1	7	i	1	1.1	2%	0
Clc1c(CSc2nc3ccccc3o2)nc2ccccn12	11	i	0.98	1.1	4%	1
CS(=O)(=O)Nc1ccccc1C(=O)NCc1ccco1	0	x	1	3.9*	5%	9
CN(Cc1ccccc1)Cc1c(F)cccc1F	0	i	1	1.1	17%	52*
O=C(CSc1nccn1-c1ccc(Cl)cc1)NCc1ccc2c(c1)OCO2	0	i	1	1	4%	7
CCOc1ccc2[nH]c(=O)c(CN(CCc3ccccc3)C(=O)c3cnccn3)cc2c1	16	i	1.1	1.4	5%	0
CCOC(=O)C(C(=O)OCC)[C@@H]1CS(=O)(=O)C[C@H]1C(C(=O)OCC)C(=O)OCC	10	i	1	1	7%	11
CC1SC(=NC(=O)c2ccco2)NC1=O (configuration not stated)	26*	i	1.1	1.1	10%	4
CCCCCn1c(SCC#N)nc2cc(C(=O)NCC3CCCO3)ccc2c1=O (configuration not stated)	6	+	1.1	0.72	14%	0

High-throughput results as filed in PubChem BioAssay.
